# Measured values reported in PubChem BioAssay.
# Values joined by “and” are separate entries in the source; they are usually repeats but may differ in a detail not shown here. Identical values can stand only once. More than one record can exist for a structure, and the calls need not agree. Active and inactive are the calls of the source.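 How the source made its calls, unless noted: active means normalized viability below 100% at a tested concentration; inactive means the rest.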
# Legend:
# [1] = stimulators of nuclear beta-catenin in C2C12, primary screen, imaging, WNT3A-conditioned medium, mouse C2C12, NPC library (AID 1117326; in the data active means nuclear beta-catenin stimulation mostly above about 4.2%, no sharp cut-off; inactive means mostly below about 10%); conditions: stronger effect = higher value
# [2] = stimulators of insulin release from INS-1E, primary screen, cell-based, 5 mM glucose, NPC library (AID 1117329;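 active means compound raises insulin release from rat beta cells at 5 mM glucose, no numeric limit stated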); conditions: rat INS-1E insulin secretion, at 10 µM, stronger effect = higher value
# [3] = growth inhibition of GSK3B-pretreated HCT116 cells – cell-based, CellTiter-Glo, 0.2 to 20 µM (AID 1117336;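 active means compounds lowering colon cancer cell viability after pretreatment blocking the GSK3B kinase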); conditions: HCT116 viability after GSK3B inhibitor, at 20 µM, stronger effect = higher value
# [4] = inhibition of endothelial tube formation, primary screen, imaging, VEGF stimulated, CD31 staining, tube area, NPC library (AID 1117340;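 active means compound that reduces growth-factor-driven endothelial tube area in a mixed cell culture, no cutoff stated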); conditions: VEGF-stimulated ADSC/ECFC co-culture, at 10 µM, stronger effect = higher value
# [5] = glucagon-like peptide 1 release enhancers, primary assay, NCI-H716 cell line, NPC library (AID 1117341;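 active means compound raises GLP1 secretion from the human gut endocrine cells, with no numeric limit stated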); conditions: NCI-H716 cells, at 10 µM, stronger effect = higher value
# [6] = HCT116 colon cancer cell growth inhibition, primary screen, CellTiter-Glo luminescence, NPC library (AID 1117342;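 active means compounds that lower survival of HCT116 colon cancer cells in the luminescence readout, no numeric limit stated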); conditions: at 20 µM (top of the series)
# [7] = CellTiter-Glo luminescent readout of SW480 viability loss, NPC library primary (AID 1117343;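 active means compounds that lower viability of the colon cancer cells in the luminescence readout, with no numeric limit stated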); conditions: CellTiter-Glo luminescence; at 20 µM (top of the series)
# [8] = decreased DLD-1 cellular survival, CellTiter-Glo luminescent readout, NPC compound collection, primary HTS (AID 1117346;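 active means compounds that lower survival of DLD-1 colon cancer cells in the luminescence readout, no cutoff given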); conditions: DLD-1 viability, CellTiter-Glo luminescence; at 20 µM (top of the series)
# [9] = target: 6-phosphogluconate dehydrogenase, decarboxylating (Homo sapiens) (UniProt P52209); assay: 6PGD enzyme inhibitors, primary screen, biochemical, human, recombinant enzyme, NADPH absorbance (AID 1159550;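 active means at least 20% inhibition of 6-phosphogluconate dehydrogenase activity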); conditions: recombinant 6PGD, NADPH absorbance 341 nm; at 10 µM; stronger effect = higher value
# [10] = differential killing of epithelial or mesenchymal cells, primary screen, imaging, PC-3E GFP, TEM4-18 mCherry, co-culture (AID 1345086;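 active means compounds killing one labelled cell type while sparing the other, by normalised counts and ratio limits, not self-fluorescent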;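 on all read-outs here: cells exposed to compound for 72 h before imaging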;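 on red/green cell ratio (normalised): normalised mesenchymal count divided by normalised epithelial count so high means epithelial killing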); conditions: imaging cell counts, at 1 µM; for red/green cell ratio (normalised): actives lie on both sides, counts scaled to control wells, 1 = unselective
# [11] = survival rescue of mitochondrial mutant cells in low glucose, primary screen, MELAS cybrids, Rieske KO mouse fibroblasts, CellTiter-Glo (AID 1508586;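 active means mean z-score across replicates of 1.96 or higher in either the MELAS or the Rieske mutant cell line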;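 further: z relative to plate mean and SD of compound and empty wells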)
# [12] = ovarian cancer cell viability with rucaparib, profiling panel, oncology-focused library, rucaparib conditional (AID 1508598); conditions: patient-derived ovarian cancer cells, CellTiter-Glo viability, 144 h, stronger effect = lower value
# [13] = test system: F380Y; assay: modulators of BK channel variants, profiling panel, selectivity assay, cell-based, U2OS BacMam, thallium flux, beta subunits (AID 1259406;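 active means thallium flux through the channel raised or lowered by more than 3 SD from vehicle-only wells, actives on both sides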;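 further: initial slope of Thallos dye fluorescence rise after thallium is added; log ratio against the mean of 0.3% DMSO vehicle wells on the same plate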); conditions: at 30 µM
# [14] = test system: F380Y/beta1; assay: as above; conditions: at 30 µM
# [15] = test system: F380Y/beta2Delta; assay: as above; conditions: at 30 µM
# [16] = test system: F380Y/beta4; assay: as above; conditions: at 30 µM
# [17] = target: Calcium-activated potassium channel subunit alpha-1 (Homo sapiens) + Leucine-rich repeat-containing protein 26 (Homo sapiens) (UniProt Q12791+Q2I0M4); assay: as above; conditions: F380Y/Slo1WT/gamma1, at 30 µM
# [18] = test system: R275C; assay: as above; conditions: at 30 µM
# [19] = test system: R275C/beta1; assay: as above; conditions: at 30 µM
# [20] = sensitizers of A549 cells to miR-34 induction, primary screen, imaging, A549 dox-inducible miR-34, nuclei and caspase counts (AID 1347080;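 active means compounds whose cell count with miR-34 switched on is under 0.7 times the count with it off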); conditions: A549 miR-34 inducible, Hoechst nuclei count, 48 h
# [21] = measured here: epithelial PC-3E GFP cell survival
# [22] = measured here: mesenchymal TEM4-18 mCherry cell survival
# [23] = MELAS cybrid survival, CellTiter-Glo 48 h, stronger effect = higher value
# [24] = Rieske KO mouse fibroblast survival, CellTiter-Glo 72 h
# Chain of Calcium-activated potassium channel subunit alpha-1 (Homo sapiens) + Leucine-rich repeat-containing protein 26 (Homo sapiens) (Q2I0M4 whole entry, looked up, one chain of several): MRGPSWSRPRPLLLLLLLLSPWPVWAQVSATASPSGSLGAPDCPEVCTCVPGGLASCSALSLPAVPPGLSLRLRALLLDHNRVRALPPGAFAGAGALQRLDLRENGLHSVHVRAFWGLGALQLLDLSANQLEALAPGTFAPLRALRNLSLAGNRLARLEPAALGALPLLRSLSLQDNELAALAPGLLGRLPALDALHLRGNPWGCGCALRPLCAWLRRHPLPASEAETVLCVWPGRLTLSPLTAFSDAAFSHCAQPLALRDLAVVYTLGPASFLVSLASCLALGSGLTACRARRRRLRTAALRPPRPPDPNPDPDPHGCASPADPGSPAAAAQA
# Chain of 6-phosphogluconate dehydrogenase, decarboxylating (Homo sapiens) (P52209 whole entry, looked up): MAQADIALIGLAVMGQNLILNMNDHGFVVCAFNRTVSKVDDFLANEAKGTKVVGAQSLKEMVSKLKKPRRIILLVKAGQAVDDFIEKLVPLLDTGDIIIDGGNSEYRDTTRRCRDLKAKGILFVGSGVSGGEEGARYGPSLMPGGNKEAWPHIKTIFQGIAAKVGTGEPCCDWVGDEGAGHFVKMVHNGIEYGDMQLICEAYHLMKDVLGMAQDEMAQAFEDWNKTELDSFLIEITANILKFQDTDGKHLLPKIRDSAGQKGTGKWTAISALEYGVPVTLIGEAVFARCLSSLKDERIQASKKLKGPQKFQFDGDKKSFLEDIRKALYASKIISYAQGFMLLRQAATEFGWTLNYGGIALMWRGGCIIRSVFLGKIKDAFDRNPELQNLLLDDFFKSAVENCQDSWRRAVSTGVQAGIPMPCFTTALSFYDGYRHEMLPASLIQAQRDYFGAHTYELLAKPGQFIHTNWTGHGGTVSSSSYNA
compound,measurement,setting,value
Cc1ccc(-c2cc(C(F)(F)F)nn2-c2ccc(S(N)(=O)=O)cc2)cc1,nuclear beta-catenin stimulation,[1]; at 10 µM,8.6% (inactive)
same,nuclear beta-catenin stimulation,"[1]; stimulation, at 2 µM",0.5%
same,insulin secretion stimulation,[2],-0.6% (inactive)
same,viability decrease,[3],-9.9% (inactive)
same,tube area decrease,[4],1.2% (inactive)
same,GLP1 secretion stimulation,[5],0.7% (inactive)
same,inhibition of viability,[6],49% (inactive)
same,viability decrease (inhibition),[7],66.6% (active)
same,viability decrease (inhibition),[8],50.1% (active)
same,inhibition,[9],13.7% (inactive)
same,red/green cell ratio (normalised),[10],1.22 (inactive)
same,normalised cell number,[10]; [21],1.08
same,normalised cell number,[10]; [22],1.32
same,z-score,[11]; [23],-0.312 (inactive) and 1.24 (inactive) and 1.08 (inactive)
same,z-score,[11]; [24],1.13 and 1.16 and 1.29
same,viability,"[12]; at 0.000305 µM, OCI-C5x cells, with rucaparib 10 µM, 100% = cells with rucaparib alone",113% (inactive)
same,viability,"[12]; at 0.000305 µM, OCI-C5x cells, without rucaparib",107% (inactive)
same,viability,"[12]; at 0.000305 µM, OCI-P5x cells, with rucaparib 20 µM, 100% = cells with rucaparib alone",84.7% (active)
same,viability,"[12]; at 0.000305 µM, OCI-P5x cells, without rucaparib",92.4% (active)
same,viability,"[12]; at 0.00122 µM, OCI-C5x cells, with rucaparib 10 µM, 100% = cells with rucaparib alone",104% (inactive)
same,viability,"[12]; at 0.00122 µM, OCI-C5x cells, without rucaparib",111% (inactive)
same,viability,"[12]; at 0.00122 µM, OCI-P5x cells, with rucaparib 20 µM, 100% = cells with rucaparib alone",91.7% (active)
same,viability,"[12]; at 0.00122 µM, OCI-P5x cells, without rucaparib",91.9% (active)
same,viability,"[12]; at 0.00488 µM, OCI-C5x cells, with rucaparib 10 µM, 100% = cells with rucaparib alone",118% (inactive)
same,viability,"[12]; at 0.00488 µM, OCI-C5x cells, without rucaparib",107% (inactive)
same,viability,"[12]; at 0.00488 µM, OCI-P5x cells, with rucaparib 20 µM, 100% = cells with rucaparib alone",93.8% (active)
same,viability,"[12]; at 0.00488 µM, OCI-P5x cells, without rucaparib",94% (active)
same,viability,"[12]; at 0.0195 µM, OCI-C5x cells, with rucaparib 10 µM, 100% = cells with rucaparib alone",115% (inactive)
same,viability,"[12]; at 0.0195 µM, OCI-C5x cells, without rucaparib",120% (inactive)
same,viability,"[12]; at 0.0195 µM, OCI-P5x cells, with rucaparib 20 µM, 100% = cells with rucaparib alone",96.2% (active)
same,viability,"[12]; at 0.0195 µM, OCI-P5x cells, without rucaparib",88.2% (active)
same,viability,"[12]; at 0.0781 µM, OCI-C5x cells, with rucaparib 10 µM, 100% = cells with rucaparib alone",114% (inactive)
same,viability,"[12]; at 0.0781 µM, OCI-C5x cells, without rucaparib",117% (inactive)
same,viability,"[12]; at 0.0781 µM, OCI-P5x cells, with rucaparib 20 µM, 100% = cells with rucaparib alone",96.7% (active)
same,viability,"[12]; at 0.0781 µM, OCI-P5x cells, without rucaparib",94.3% (active)
same,viability,"[12]; at 0.313 µM, OCI-C5x cells, with rucaparib 10 µM, 100% = cells with rucaparib alone",117% (inactive)
same,viability,"[12]; at 0.313 µM, OCI-C5x cells, without rucaparib",110% (inactive)
same,viability,"[12]; at 0.313 µM, OCI-P5x cells, with rucaparib 20 µM, 100% = cells with rucaparib alone",66.1% (active)
same,viability,"[12]; at 0.313 µM, OCI-P5x cells, without rucaparib",56.6% (active)
same,viability,"[12]; at 1.25 µM, OCI-C5x cells, with rucaparib 10 µM, 100% = cells with rucaparib alone",113% (inactive)
same,viability,"[12]; at 1.25 µM, OCI-C5x cells, without rucaparib",124% (inactive)
same,viability,"[12]; at 1.25 µM, OCI-P5x cells, with rucaparib 20 µM, 100% = cells with rucaparib alone",109% (inactive)
same,viability,"[12]; at 1.25 µM, OCI-P5x cells, without rucaparib",105% (inactive)
same,viability,"[12]; at 5 µM, OCI-C5x cells, with rucaparib 10 µM, 100% = cells with rucaparib alone",122% (inactive)
same,viability,"[12]; at 5 µM, OCI-C5x cells, without rucaparib",131% (inactive)
same,viability,"[12]; at 5 µM, OCI-P5x cells, with rucaparib 20 µM, 100% = cells with rucaparib alone",109% (inactive)
same,viability,"[12]; at 5 µM, OCI-P5x cells, without rucaparib",105% (inactive)
same,log fold change Tl+ flux,[13],0.057 (inactive)
same,log fold change Tl+ flux,[14],-0.0387 (inactive)
same,log fold change Tl+ flux,[15],-0.0192 (inactive)
same,log fold change Tl+ flux,[16],0.0167 (inactive)
same,log fold change Tl+ flux,[17],-0.0327 (inactive)
same,log fold change Tl+ flux,[18],-0.00943 (inactive)
same,log fold change Tl+ flux,[19],0.012 (inactive)
O=C1C(CCS(=O)c2ccccc2)C(=O)N(c2ccccc2)N1c1ccccc1 (configuration not stated),nuclear beta-catenin stimulation,[1]; at 10 µM,0.9% (inactive)
same,nuclear beta-catenin stimulation,"[1]; stimulation, at 2 µM",0%
same,insulin secretion stimulation,[2],2.6% (inactive)
same,viability decrease,[3],-21% (inactive)
same,tube area decrease,[4],1% (inactive)
same,GLP1 secretion stimulation,[5],-0.7% (inactive)
same,inhibition of viability,[6],-1.5% (inactive)
same,viability decrease (inhibition),[7],15.3% (inactive)
same,viability decrease (inhibition),[8],-15.6% (inactive)
same,inhibition,[9],-6.96% (inactive)
same,red/green cell ratio (normalised),[10],1.33 (inactive)
same,normalised cell number,[10]; [21],0.93
same,normalised cell number,[10]; [22],1.24
same,fold change,"[20]; stronger effect = lower value, cell number ratio, induced over uninduced",1.01 (inactive) and 1 (inactive) and 0.826 (inactive)
same,fold change,[20]; measured here: relative caspase fold change +Dox/-Dox,1.95 and 1.38 and 4.04
same,cell count,"[20]; measured here: total cells with miR-34 induction, stronger effect = lower value",11300 and 8240 and 10300
same,cell count,[20]; measured here: total cells without miR-34 induction,11300 and 8200 and 12500
same,z-score,[11]; [23],0.278 (inactive)
same,z-score,[11]; [24],0.23
same,log fold change Tl+ flux,[13],-0.0134 (inactive)
same,log fold change Tl+ flux,[14],0.0248 (inactive)
same,log fold change Tl+ flux,[15],0.0447 (inactive)
same,log fold change Tl+ flux,[16],0.0952 (inactive)
same,log fold change Tl+ flux,[17],0.000816 (inactive)
same,log fold change Tl+ flux,[18],-0.0788 (inactive)
same,log fold change Tl+ flux,[19],0.0129 (inactive)
Cn1cnc([N+](=O)[O-])c1Sc1ncnc2nc[nH]c12,nuclear beta-catenin stimulation,[1]; at 10 µM,1.2% (inactive)
same,nuclear beta-catenin stimulation,"[1]; stimulation, at 2 µM",0.7%
same,insulin secretion stimulation,[2],0.2% (inactive)
same,viability decrease,[3],42% (active)
same,tube area decrease,[4],29.1% (inactive)
same,GLP1 secretion stimulation,[5],4.1% (inactive)
same,inhibition of viability,[6],99.5% (active)
same,viability decrease (inhibition),[7],77.3% (active)
same,viability decrease (inhibition),[8],35.5% (active)
same,inhibition,[9],2.32% (inactive)
same,red/green cell ratio (normalised),[10],0.98 (inactive)
same,normalised cell number,[10]; [21],1.13
same,normalised cell number,[10]; [22],1.11
same,z-score,[11]; [23],0.345 (inactive) and 1.98 (active)
same,z-score,[11]; [24],0.8 and 0.138
same,log fold change Tl+ flux,[13],-0.0816 (inactive)
same,log fold change Tl+ flux,[14],-0.0302 (inactive)
same,log fold change Tl+ flux,[15],-0.0522 (inactive)
same,log fold change Tl+ flux,[16],-0.00991 (inactive)
same,log fold change Tl+ flux,[17],-4.3e-05 (inactive)
same,log fold change Tl+ flux,[18],-0.0406 (inactive)
same,log fold change Tl+ flux,[19],0.0023 (inactive)
